Rows were chosen to be rich in hits. Some 3.5% of all compounds tested hit in one or more screens of this group.
GPR151 ag: human GPR151 activation. Q8TDV0. PathHunter beta-arrestin GPR151 cells, luminescence. activation, % at 11.2 µM. 650,000 compounds, 1% hits; in the data active = activation above about 4.9%
Target sequence (Q8TDV0 whole entry, looked up): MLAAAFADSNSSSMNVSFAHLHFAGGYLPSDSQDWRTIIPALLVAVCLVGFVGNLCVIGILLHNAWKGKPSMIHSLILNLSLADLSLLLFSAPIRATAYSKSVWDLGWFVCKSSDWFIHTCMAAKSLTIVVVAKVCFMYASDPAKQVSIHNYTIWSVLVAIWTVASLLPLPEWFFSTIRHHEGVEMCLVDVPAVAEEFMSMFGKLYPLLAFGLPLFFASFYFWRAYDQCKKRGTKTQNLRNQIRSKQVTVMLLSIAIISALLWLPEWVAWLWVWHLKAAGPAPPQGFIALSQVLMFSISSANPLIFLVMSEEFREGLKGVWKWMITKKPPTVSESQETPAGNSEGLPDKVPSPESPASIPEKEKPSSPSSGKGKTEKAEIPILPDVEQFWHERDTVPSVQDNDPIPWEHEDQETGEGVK
MITF primary: inhibitors of human MITF; inhibition, % at 2.6 µM; AlphaScreen MITF homodimerization, bead proximity signal; AID 1259374; 650,000 compounds, 0.91% hits; O75030; in the data active = inhibition above about 50%
TEAD-YAP inh: TEAD-YAP interaction inhibition; HEK-TIYL cells, TEAD-Gal4/YAP UAS-luciferase luminescence; inhibition, % at 9.12 µM; 640,000 compounds, 1.4% hits; AID 1259422; in the data active = inhibition above about 32%
FBW7 activator: human FBW7 E3 ligase activation, primary screen. normalized activity (activation), % at 26.1 µM. 650,000 compounds, 0.13% hits. AID 1259310. AlphaScreen FBW7–phospho-cyclin E peptide binding, activator screen; in the data active = normalized activity above about 1.9%;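 also: purified mutant Fbw7 with reduced substrate affinity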
GPR151 confirm: human GPR151 activation, confirmation screen; shares compounds with GPR151 ag; GPR151 PathHunter beta-arrestin cells, luminescence, 90 min; % of EA-reagent control over plate median; activation, % at 11.2 µM; 6,700 tested, under 10 active;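 active = mean percent activation across replicates above the confirmation screen cutoff of 4.91%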
GPR119 ag: activates human GPR119 in a GPR151 counter-screen | activation, % at 11.2 µM | shares compounds with GPR151 ag | 6,700 compounds, 0.3% hits | AID 1508611 | GPR119 PathHunter beta-arrestin cells, luminescence, 90 min; 0 = compound-well median, 100 = enzyme-acceptor control;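 active = mean percent activation in the counterscreen above 29.09%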;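 also: counterscreen on off-target GPR119 to flag nonselective hits from the GPR151 activator screen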
Each line names hits and unclear results; the compound was inactive in the other large screens (follow-up assays come after a bar, where shown).

CCc1ccccc1N(C)C(=O)c1cc2cc(OC)ccc2oc1=O	GPR151 ag 5.9 | GPR151 confirm inactive | GPR119 ag inactive
COc1cc(/C=c2\sc3ncnn3c2=O)ccc1OCc1ccccc1	none
COc1ccccc1-n1nc(C(=O)Nc2ccc(Cl)cn2)c2ccccc2c1=O	GPR151 ag 7.6 | GPR151 confirm inactive | GPR119 ag inactive
COc1cccc(N2CC(C(=O)N3CCN(CCn4nc(C)cc4C)CC3)CC2=O)c1 (stereo not given)	GPR151 ag 8.1 | GPR151 confirm inactive | GPR119 ag inactive
O=C(c1ccc(NS(=O)(=O)c2ccccc2)cc1)N1CCCC1	GPR151 ag 7.2 | GPR151 confirm inactive | GPR119 ag inactive
COc1ccc(Cl)cc1NC(=O)Cn1c2ccccc2c(=O)c2ccccc21	none
NC(=O)C1CCCc2c1[nH]c1c(C(=O)O)cccc21 (stereo not given)	GPR151 ag 6.1 | GPR151 confirm inactive | GPR119 ag inactive
N/C(=N\OC(=O)CCC1CCCC1)c1ccc(Cl)cc1	GPR151 ag 6.0 | GPR151 confirm inactive | GPR119 ag inactive
Cc1cccc(-c2cc(C(=O)N3CCN(C)CC3)c3ccccc3n2)c1	GPR151 ag 5.7 | GPR151 confirm inactive | GPR119 ag inactive
CC(=O)Nc1nc(-c2cc3ccccc3oc2=O)c(C)s1	none
c1cncc(CSc2ccc(-c3cccnc3)nn2)c1	GPR151 ag 7.0 | GPR151 confirm inactive | GPR119 ag inactive
Cc1cc(SCC(=O)O)c(C)cc1Cl	none
CCCCCc1c(O)nc(SCCN(C)C)n(-c2ccccc2)c1=O	none
Cc1ccc(NC2OC(CO)C(O)C(O)C2O)cc1C (stereo not given)	none
OCCN1CCN(c2cc(-c3ccccc3F)nc(-c3cccnc3)n2)CC1	none
N#Cc1ccc(OCC(=O)N2CCOCC2)cc1	none
COc1ccc(CN2CCN(Cc3ccc4c(c3)OCO4)CC2)cc1Br	none
COC(=O)c1cc(Nc2ccc(C)cc2)c2cccc(F)c2n1	none
Nc1nc(SCC(=O)NCc2ccccc2)[nH]c(=O)c1-c1ccccc1	GPR151 ag 6.8 | GPR151 confirm inactive | GPR119 ag inactive
O=C(NCc1ccco1)c1ccccc1NC(=O)C1CC(=O)N(c2ccc(Cl)cc2)C1 (stereo not given)	GPR151 ag 6.8 | GPR151 confirm inactive | GPR119 ag inactive
CCOCCn1c(=NC(=O)c2ccco2)sc2cc(C)ccc21	GPR151 ag 5.8 | GPR151 confirm inactive | GPR119 ag inactive
Cc1nnc(NC(C)c2ccccc2)[nH]c1=O (stereo not given)	GPR151 ag 5.5 | GPR151 confirm inactive | GPR119 ag inactive
COc1ccc(-c2cc(=O)oc3c(O)c(O)ccc23)cc1	GPR151 ag 8.2 | GPR151 confirm inactive | GPR119 ag inactive
CCc1nc2sc(C(c3cccc(OC)c3)N3CCC(C(N)=O)CC3)c(O)n2n1 (stereo not given)	GPR151 ag 5.8 | GPR151 confirm inactive | GPR119 ag inactive
COc1ccc(CCNc2ccnc(-c3ccc(C(=O)NC4CC4)cc3)n2)cc1	GPR151 ag 5.5, TEAD-YAP inh 33.2 | GPR151 confirm inactive | GPR119 ag inactive
COCCOC(=O)c1ccc(NC(=O)c2ccc(Br)cc2)cc1	none
O=C(Nc1ccc(N2CCOCC2)cc1)c1ccnc(N2CCOCC2)c1	GPR151 ag 5.5 | GPR151 confirm inactive | GPR119 ag inactive
COc1ccc(/C=C/C(=O)NCc2ccccn2)cc1	none
c1ccc(-n2nnnc2NCC2COc3ccccc3O2)cc1 (stereo not given)	GPR151 ag 5.1 | GPR151 confirm inactive | GPR119 ag inactive
CCCNS(=O)(=O)c1ccc2[nH]c3c(c2c1)CCCC3	none
O=C(Oc1ccc(/C=C/c2ccccn2)cc1)c1cccs1	none
Cc1ccc(CNC(=O)C2CCN(C(=O)c3ccc(C)cc3)CC2)cc1	none
CCn1c(=NC(=O)c2ccco2)sc2cccc(OC)c21	GPR151 ag 5.0 | GPR151 confirm inactive | GPR119 ag inactive
C=CCNCCC1CCC(=O)N1Cc1cn2c(C)csc2n1 (stereo not given)	GPR151 ag 12 | GPR151 confirm inactive | GPR119 ag inactive
CC(=O)c1cccc(NC(=O)N2CCCC2C(=O)Nc2cccc(C)c2)c1 (stereo not given)	GPR151 ag 15 | GPR151 confirm inactive | GPR119 ag inactive
Cc1ccc2c(c1)N(CC(=O)NCCO)C(=O)CO2	none
CCC(=O)N1CCN(c2ccc(NC(=O)c3cccs3)cc2)CC1	GPR151 ag 9.2 | GPR151 confirm inactive | GPR119 ag inactive
Cc1ccc(Cl)cc1N1CCN(C(=O)C2CCC2)CC1	none
O=C(Nc1ccc(F)cc1F)C1CCN(C(=O)c2ccc(Br)cc2)CC1	GPR151 ag 5.5 | GPR151 confirm inactive | GPR119 ag inactive
C=CCN1C(=O)/C(=C\c2cc(C)n(-c3ccccc3)c2C)C(C(=O)OC)=C1C	none
COc1ccc(CCNC(=O)/C=C\C(=O)O)cc1OC	GPR151 ag 5.0 | GPR151 confirm inactive | GPR119 ag inactive
OCCCNc1cc(-c2ccncc2)nc(-c2ccccc2)n1	none
CCOc1ccc(NC(=O)c2ccc([N+](=O)[O-])cc2Cl)cc1	GPR151 ag 6.4 | GPR151 confirm inactive | GPR119 ag inactive
Cc1cc2ccccc2n1CCNC(=O)c1ccc(Br)cc1	GPR151 ag 5.0 | GPR151 confirm inactive | GPR119 ag inactive
COc1ccc2c(c1)CC(c1nc3ccc(-c4ccnc(N)c4)cc3[nH]1)CO2 (stereo not given)	none
CCN(CC)CCN(C)Cc1ccccc1Cl	none
O=C(CN(CC1CCCO1)C(=O)CCC(=O)Nc1nccs1)NCc1ccccc1 (stereo not given)	GPR151 ag 9.4 | GPR151 confirm inactive | GPR119 ag inactive
Cc1ccc(Cl)cc1NC(=O)COc1c(C)cccc1C	none
Cc1cc(OCC(=O)NCc2ccc(F)cc2)ccc1Cl	GPR151 ag 6.1 | GPR151 confirm inactive | GPR119 ag inactive
CCNC(=S)N1CCN(Cc2ccc(F)cc2)CC1	GPR151 ag 6.6 | GPR151 confirm inactive | GPR119 ag inactive
CCCC(CCC)C(=O)Nc1cccnc1	none
COc1ccccc1NC(=O)CSc1nc2sc(C)c(C)c2c(=O)[nH]1	none
O=C(c1ccco1)N(Cc1ccccc1F)C1CCS(=O)(=O)C1 (stereo not given)	GPR151 ag 5.3 | GPR151 confirm inactive | GPR119 ag inactive
CCCCN(C)c1nnc(NC(=O)Nc2ccc(Cl)cc2)s1	GPR151 ag 7.5 | GPR151 confirm inactive | GPR119 ag inactive
COc1ccc(/C=C(\NC(=O)c2ccccc2)C(=O)NN)c(OC)c1	none

High-throughput results (PubChem BioAssay)
